These results are taken from PubChem BioAssay (Tox21).

The nature of test [1]: qHTS assay to identify small molecule antagonists of the estrogen related receptor (ERR) signaling pathway from Tox21 library - cell viability counter screen (AID 1224834). Also: nearly all actives have a fitted effect of over 30% in size. Also: potency is read from the fitted curve at half-maximal effect. The method in brief: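 Fluorescence from CellTiter-Fluor gives the viability read-out, taken 30 min after reagent addition. Before that, ERR cells seeded 6 h earlier were incubated with compounds for 17.5 h at 37 C.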
In general terms: qHTS replaces the single test concentration by a dilution series.

In test [2] the target is Luciferin 4-monooxygenase (Photinus pyralis) (UniProt P08659). Briefly: qHTS assay to identify small molecule inhibitors of firefly luciferase (AID 1224835). Also: nearly all actives have a fitted effect of over 25% in size. Also: potency is read from the fitted curve at half-maximal effect. The method in brief:
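Quantitative HTS format; KM concentrations of both substrates. Purified P. pyralis FLuc activity quantified from luminescence images.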

Test [3] in a line: qHTS assay to identify small molecule agonists of the constitutive androstane receptor (CAR) signaling pathway - cell viability counter screen (AID 1224836). Also: nearly all actives have a fitted effect of over 45% in size. Also: potency is read from the fitted curve at half-maximal effect. In short, it runs like this: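 Fluorescence from CellTiter-Fluor indicates live cells after 23 h exposure. The human hepatoma line expresses hCAR and a CYP2B6-2.2kb reporter. Incubation medium contains 0.75 uM PK11195 (final).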

Test [4] can be described thus: qHTS assay to identify small molecule antagonists of the constitutive androstane receptor (CAR) signaling pathway - cell viability counter screen (AID 1224837). Also: nearly all actives have a fitted effect of over 45% in size. Also: potency is read from the fitted curve at half-maximal effect. The method in brief: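 HepG2-CYP2B6-hCAR cells, 2500/well, 4 hr pre-incubation; compound titration, 15 conc.; CITCO 50 nM final; 23 hr, 37 C/5% CO2; CellTiter-Fluor, fluorescence intensity.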
For test [5], the target named is Nuclear receptor subfamily 1 group I member 3 (Homo sapiens) (UniProt Q14994). Briefly: qHTS assay to identify small molecule antagonists of the constitutive androstane receptor (CAR) signaling pathway (AID 1224838).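 Also: HepG2 cells stably expressing hCAR with CYP2B6 luciferase reporter stimulated by CITCO; nearly all actives have a fitted effect of over 40% in size.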 Also: potency is read from the fitted curve at half-maximal effect. The method in brief: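 HepG2-CYP2B6-hCAR cells; 4 h pre-incubation; cpd (15 conc) + CITCO 50 nM final; 24 h, 37 C/5% CO2; ONE-Glo, luminescence.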
Chain of Nuclear receptor subfamily 1 group I member 3 (Homo sapiens) (Q14994 whole entry, looked up): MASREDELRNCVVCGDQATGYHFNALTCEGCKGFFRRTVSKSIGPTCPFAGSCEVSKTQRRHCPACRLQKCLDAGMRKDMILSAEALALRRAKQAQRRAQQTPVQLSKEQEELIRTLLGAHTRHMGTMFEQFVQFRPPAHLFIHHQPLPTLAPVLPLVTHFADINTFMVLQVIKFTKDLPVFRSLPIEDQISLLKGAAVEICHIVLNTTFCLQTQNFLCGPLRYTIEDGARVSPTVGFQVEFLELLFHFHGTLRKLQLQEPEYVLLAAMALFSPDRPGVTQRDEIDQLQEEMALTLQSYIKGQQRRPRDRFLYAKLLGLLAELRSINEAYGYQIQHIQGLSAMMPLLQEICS
A short description of test [6]: qHTS assay to identify small molecule antagonists of the estrogen related receptor signaling pathway with the pleiotropic PPARgamma coactivator (PGC) from Tox21 10K library - cell viability counter screen (AID 1224840; active = well fitted cell-killing curve with a large enough effect in the repeat runs, not every such curve was filed as active; also: nearly all actives have a fitted effect of over 40% in size; also: potency is read from the fitted curve at half-maximal effect). In short, it runs like this:
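PGC/ERR cells, 2,000/well; 6 h pre-incubation 37 C/5% CO2; cpd in DMSO via pin tool; 17.5 h 37 C; CellTiter-Fluor, 30 min; fluorescence.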

Test [7] addresses Thyrotropin receptor (Homo sapiens) (UniProt P16473). Briefly: qHTS assay to identify small molecule agonists of the thyroid stimulating hormone receptor (TSHR) signaling pathway (AID 1224843; calls by dose curve; also: nearly all actives have a fitted effect of over 45% in size; also: potency is read from the fitted curve at half-maximal effect). In short, it runs like this:
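Cell line HEK293 with TSHR; density 800/well. Exposure 30 min RT. Readout HTRF cAMP (cAMP-d2/anti-cAMP-cryptate), 1 h RT before reading.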

For test [8], the target named is Nuclear receptor subfamily 1 group I member 3 (Homo sapiens) (UniProt Q14994). Briefly: qHTS assay to identify small molecule agonists of the constitutive androstane receptor (CAR) signaling pathway (AID 1224839). Also: nearly all actives have a fitted effect of over 15% in size. Also: potency is read from the fitted curve at half-maximal effect. The method in brief: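 Stable hCAR/CYP2B6-2.2kb HepG2 line in DMEM with 10% FBS; compounds (15 concentrations) and 0.75 uM PK11195 final, 24 h at 37 C/5% CO2, then ONE-Glo luminescence after 30 min.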

Test [9] in a line: qHTS assay to identify small molecule antagonists of the estrogen related receptor signaling pathway with the pleiotropic PPARgamma coactivator (PGC) from Tox21 10K library (AID 1224841; call rule not given here; also: actives are mostly falling curves and most rising ones were filed inactive; nearly all actives have a fitted effect of over 50% in size; also: potency is read from the fitted curve at half-maximal effect). In short, it runs like this:
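PGC/ERR cell line, 2,000 cells/well; 6 h pre-incubation 37 C/5% CO2; compounds (DMSO) pinned in; 18 h, 37 C; One-Glo, 30 min RT; luminescence.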

Test [10] in a line: qHTS assay to identify small molecule agonists of the estrogen related receptor signaling pathway with the pleiotropic PPARgamma coactivator (PGC) from Tox21 10K library (AID 1224842). Also: nearly all actives have a fitted effect of over 15% in size. In short, it runs like this: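 PGC/ERR reporter cells (NTP line) were seeded 2,000 per well, rested 6 h at 37 C/5% CO2, then pin-dosed with compounds in DMSO for 18 h at 37 C; luciferase read by One-Glo luminescence after 30 min at room temperature.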

Several values for one entry are separate records, joined by “and”; a condition that tells them apart may be missing. Equal values may be shown once. Inconclusive results are not listed. Activity calls are given as the source filed them. Unless noted, calls follow the shape of the dose curve; as a rule, active = well fitted curve in the direction sought with a large enough effect in the repeat runs; inconclusive = weak or mixed curves; inactive = no such curve, though single readings can be large; an effect the other way counts as inactive or inconclusive.

Chain of Luciferin 4-monooxygenase (Photinus pyralis) (P08659 whole entry, looked up): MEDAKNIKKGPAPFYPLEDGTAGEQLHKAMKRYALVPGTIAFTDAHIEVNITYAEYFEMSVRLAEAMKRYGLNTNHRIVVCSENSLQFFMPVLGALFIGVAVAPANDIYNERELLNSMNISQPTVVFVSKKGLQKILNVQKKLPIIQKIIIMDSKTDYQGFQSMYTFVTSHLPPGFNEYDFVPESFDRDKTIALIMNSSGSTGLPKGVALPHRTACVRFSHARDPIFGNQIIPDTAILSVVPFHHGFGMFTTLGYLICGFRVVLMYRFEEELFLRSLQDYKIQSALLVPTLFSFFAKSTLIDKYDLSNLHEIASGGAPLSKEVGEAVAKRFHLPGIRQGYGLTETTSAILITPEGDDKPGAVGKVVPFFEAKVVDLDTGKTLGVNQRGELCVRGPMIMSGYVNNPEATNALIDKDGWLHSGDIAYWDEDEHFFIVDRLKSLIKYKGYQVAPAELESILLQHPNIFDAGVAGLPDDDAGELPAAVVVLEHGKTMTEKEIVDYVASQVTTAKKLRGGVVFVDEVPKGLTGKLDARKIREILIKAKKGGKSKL
Chain of Thyrotropin receptor (Homo sapiens) (P16473 whole entry, looked up): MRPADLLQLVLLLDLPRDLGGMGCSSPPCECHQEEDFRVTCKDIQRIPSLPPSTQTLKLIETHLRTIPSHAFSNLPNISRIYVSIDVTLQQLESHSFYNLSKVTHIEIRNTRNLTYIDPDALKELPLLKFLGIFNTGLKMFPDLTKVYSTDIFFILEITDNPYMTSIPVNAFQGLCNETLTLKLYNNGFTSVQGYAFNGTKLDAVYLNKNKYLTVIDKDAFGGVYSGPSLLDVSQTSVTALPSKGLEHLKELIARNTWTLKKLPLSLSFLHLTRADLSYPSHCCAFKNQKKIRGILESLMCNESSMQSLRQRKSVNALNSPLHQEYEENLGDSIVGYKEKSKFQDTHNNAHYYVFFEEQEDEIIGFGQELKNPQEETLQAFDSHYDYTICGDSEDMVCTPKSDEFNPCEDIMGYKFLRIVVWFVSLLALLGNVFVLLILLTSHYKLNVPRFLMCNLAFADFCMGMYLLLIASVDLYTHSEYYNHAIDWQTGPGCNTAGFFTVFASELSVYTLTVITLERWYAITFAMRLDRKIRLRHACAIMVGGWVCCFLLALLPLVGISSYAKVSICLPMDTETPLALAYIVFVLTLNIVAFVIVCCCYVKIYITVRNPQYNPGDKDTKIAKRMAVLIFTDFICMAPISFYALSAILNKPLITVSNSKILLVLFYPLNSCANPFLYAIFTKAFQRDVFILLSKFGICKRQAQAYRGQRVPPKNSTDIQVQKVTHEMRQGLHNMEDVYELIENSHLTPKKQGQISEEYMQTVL

Take `COc1c2c(cc3c1OCO3)CCN(C)C2`: the Potency entry in test [1], in [2], in test [3], in test [4], in test [5] and in test [6] was “inactive” throughout. For the same molecule, the Potency result in [7] was “inactive”.

Regarding `CCCCC/C=C\C/C=C\C/C=C\C/C=C\CCCC(=O)NCC(=O)O`, the Potency entry in [1], in test [2], in [3], in test [4], in test [5] and in test [8] was “inactive” throughout. Further, the Potency entry in [6] was “inactive”.

Consider `CC1(C)[C@H](/C=C2\CCSC2=O)[C@@H]1C(=O)OCc1coc(Cc2ccccc2)c1`, for which the Potency entry in test [1], in test [2], in test [3], in test [4], in test [5] and in [6] was “inactive” throughout.

For the molecule `N#CC(C#N)=NNc1cccc(Cl)c1`, the Potency in [1] is 9.69 µM (active); in [2], 35.6 µM (active); in test [3], 6.11 µM (active); in test [4] it was 6.86 µM (active); in test [5] it was 2.43 µM (active); in [6] it was 7.7 µM (active). In addition, in test [9], the Potency was 0.969 µM (active). The Potency result in test [8], in test [10] and in [7] was “inactive” in each case.

As to `CCC(OC(C)=O)C(CC(C)NC)(c1ccccc1)c1ccccc1` (configuration not stated), the Potency in test [1], in [3], in test [4], in test [5] and in test [6] was 69.2 µM (active) each time. Moreover, the Potency result in test [2], in test [8], in [9], in test [10] and in test [7] was “inactive” each time.

`Cc1c([N+](=O)[O-])c(C)c([N+](=O)[O-])c(C(C)(C)C)c1[N+](=O)[O-]`: the Potency entry in test [1], in test [2], in test [3], in test [4], in test [5] and in test [6] was “inactive” in each case. The Potency result in test [9] and in test [10] was “inactive” in each case. In addition, in [8], the Potency was 34.4 µM (active).

On to `CNC(=O)CSP(=O)(OC)OC`, for which the Potency result in test [1], in test [2], in test [3], in test [4], in [5] and in test [8] was “inactive” in each case. Besides, the Potency entry in test [6] and in test [7] was “inactive” throughout.

With `CC(Cc1ccc(OCC(=O)O)cc1)NCC(O)c1csc(C(F)(F)F)n1` (configuration not stated), the Potency result in test [1], in test [2], in test [3], in test [4], in test [5] and in [8] was “inactive” each time. The Potency result in test [6], in [9], in [10] and in test [7] was “inactive” throughout.

For the molecule `Cc1cc2c3c(c1)C(c1ccccc1)=N[C@@H](NC(=O)c1ccncc1)C(=O)N3CC2`, the Potency result in test [1], in test [2], in [3], in test [4], in [5] and in test [8] was “inactive” throughout. For the same molecule, the Potency result in test [6], in [9], in test [10] and in [7] was “inactive” in each case.

As to `ClC1=C(Cl)[C@]2(Cl)[C@H]3[C@H]([C@@H]4C=C[C@H]3C4)[C@@]1(Cl)C2(Cl)Cl`, the Potency entry in [1], in test [2], in [3], in [4], in [5] and in test [6] was “inactive” in each case. Also, the Potency in test [8] was 13.7 µM (active); in [7] it was 19.3 µM (active) and 13.7 µM (active).

As for `CC(C)C(Br)C(=O)NC(N)=O` (configuration not stated), the Potency entry in [1], in [2], in [3], in test [4], in [5] and in test [8] was “inactive” throughout. Besides, the Potency entry in test [6] and in test [7] was “inactive” throughout.

Consider `CC(=O)[O][Pb]([c]1ccccc1)([c]1ccccc1)[c]1ccccc1`, for which the Potency in test [1] is 2.73 µM (active); in test [2], 22.4 µM (active); in test [3], 5.45 µM (active); in test [4], 7.7 µM (active); in [5], 1.54 µM (active); in test [6], 3.06 µM (active). In test [9], the Potency is 6.86 µM (active). The Potency result in test [8] and in test [10] was “inactive” throughout.

For `CSC(C)(C)/C=N/O`, the Potency entry in test [1], in test [2], in [3], in [4], in test [5] and in [8] was “inactive” each time. In addition, the Potency entry in test [6] and in test [7] was “inactive” throughout.

On to `COC(=O)C(C)N(C(=O)c1ccco1)c1c(C)cccc1C` (configuration not stated), for which the Potency result in test [1], in test [2], in test [3], in test [4], in test [5] and in [6] was “inactive” in each case. In addition, the Potency entry in test [9], in test [10] and in [7] was “inactive” each time. The Potency in test [8] was 15.3 µM (active).

With `Cc1c([N+](=O)[O-])cc2c(c1[N+](=O)[O-])C(C)(C)CC2(C)C`, the Potency result in test [1], in test [2], in test [3], in test [4], in test [5] and in test [6] was “inactive” each time. For the same molecule, in test [10], the Potency result was “inactive”. The results for the Potency in test [8], in test [9] and in [7] were 12.2 µM (active), 30.6 µM (active) and 48.6 µM (active), respectively.

Turning to `CNC(=O)/C=C(\C)OP(=O)(OC)OC`, the Potency result in test [1], in test [2], in [3], in [4], in test [5] and in test [8] was “inactive” each time. Also, the Potency result in [6], in [9], in test [10] and in [7] was “inactive” throughout.

`COC(=O)/C=C(\C)OP(=O)(OC)OC`: the Potency entry in [1], in [2], in test [3], in test [4], in test [5] and in test [8] was “inactive” each time. Moreover, the Potency result in test [6], in test [10] and in [7] was “inactive” each time.

Consider `CCOP(=S)(OCC)SC(CCl)N1C(=O)c2ccccc2C1=O` (configuration not stated), for which the Potency entry in test [1], in test [2], in test [3], in [4], in test [5] and in [6] was “inactive” in each case. In addition, the Potency entry in [9] and in test [10] was “inactive” throughout.

Take `BrCCCBr`: the Potency entry in [1], in [2], in test [3], in test [4], in test [5] and in test [8] was “inactive” each time. Also, the Potency entry in test [6] and in test [7] was “inactive” each time.

In the case of `CCCCc1ccccc1`, the Potency entry in [1], in [2], in test [3], in test [4], in test [5] and in [8] was “inactive” in each case. Moreover, the Potency result in [6] and in [7] was “inactive” in each case.

With `O=[N+]([O-])c1ccc(CCl)cc1`, the Potency entry in test [1], in [2], in [3], in [4], in test [5] and in [8] was “inactive” each time. The Potency result in test [6], in [10] and in test [7] was “inactive” throughout.

Take `Nc1cc(Cl)ccc1Cl`: the Potency entry in test [1], in [2], in [3], in [4], in test [5] and in test [8] was “inactive” each time. The Potency entry in test [6], in test [9], in test [10] and in test [7] was “inactive” throughout.
